# Screening data: PubChem, several laboratories
# STAT1 blocker = STAT1 signaling inhibitors, primary screen, cell-based, HTS, luciferase reporter | NIH 3T3 STAT1-luciferase reporter, IFN-gamma, luminescence | inhibition, % at 5.5 µM | actives 0.35% (n = 200,000);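 active = inhibition above a set limit, the mean inhibition across all tested compounds plus 3 SD, cut at about 34% in these data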;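 also: 0% = IFN-gamma with DMSO and 100% = IFN-gamma with 300 µM nifuroxazide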
# HSF1 inhib = HSF1 inhibitors in luciferase reporter cells, primary screen, cell-based, NIH3T3, luminescence; actives 0.77% (n = 300,000); AID 2098, 2009; activity change, negative = inhibition, % at 7.5 µM (by protocol); NIH3T3-HGL HSE-luciferase, MG132-induced, luminescence 8 h; stronger effect = lower value;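 active = more than half of replicate wells show activity change below -50%, luminescence cut by over half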;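 also: luciferase reports HSF-1 transcriptional activity via heat shock element; 0% = median of DMSO wells and -100% = zero luminescence signal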
# STAT3 blocker = IL-6 driven STAT3 reporter inhibitors, primary screen, U3A cells, luciferase, luminescence, MLSCN library; IL-6 STAT3-luciferase reporter; host cell line lacks STAT1; inhibition, % at 5.5 µM; actives 0.89% (n = 190,000); AID 862, 2007;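 active = inhibition above the mean inhibition across all screened compounds plus 3 SD, cut at about 44% in these data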;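 also: 0% = DMSO only wells and 100% = 100 µM nifuroxazide control wells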
# C8 TRAIL sens = viability loss with TRAIL in NB7+C8 cells, primary screen, TRAIL sensitizer project, cell-based, ATPlite luminescence; actives 1% (n = 360,000); inhibition (viability loss, TRAIL sensitization), % at 10 µM; AID 624354, 2012;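 active = compounds causing at least 50% loss of cell viability in the single-dose screen, relative to plate controls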
# HSP90 refold inh = HSP90 inhibitors, primary screen, cell lysate, luminescence | Heat shock protein HSP 90 (rabbit reticulocyte lysate; luciferase refolding) | Rabbit reticulocyte lysate, luciferase refolding luminescence, 3 h | inhibition, % at 5.6 µM | actives 0.91% (n = 290,000);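 active = inhibition above the screen-wide mean plus 3 SD, computed separately per campaign, cut at about 16% in these data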;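 also: 0% = DMSO wells and 100% = 60 µM geldanamycin wells; inhibitors lower the luminescence because luciferase stays unfolded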
# PPC-1+TRAIL kill = compounds killing PPC-1 cancer cells with TRAIL present, primary screen, TRAIL potentiator project, ATPLite luminescence, uHTS; actives 0.41% (n = 220,000); cell killing (% activity), % at 4 µM or 5 µM; PPC-1 cells + TRAIL, ATPLite viability luminescence;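 active = cell killing above 50% in the first pass at 4 µM, then a duplicate retest at 5 µM averaging 50% or more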;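 also: plate controls were cells with TRAIL plus DMSO for no effect and medium-only wells lacking cells for full effect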
# HSP90 inh confirm = HSP90 inhibitors, confirmation, cell lysate, luminescence; actives 64% (n = 2,300); AID 1846, 2009; shares compounds with HSP90 refold inh; rabbit reticulocyte lysate, luciferase refolding luminescence, 3 h; inhibition, % at 5.9 µM; in the data active = inhibition above about 18%;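 also: 0% = vehicle wells and 100% = reference inhibitor wells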
# luciferase ctr = firefly luciferase inhibitors, HSP90 counter-screen, confirmation, artefact control for HSP90 inhibitor project, biochemical, luminescence, triplicate; shares compounds with HSP90 refold inh; inhibition, % at 5.9 µM; actives 48% (n = 2,300); purified native firefly luciferase; AID 1847, 2009;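 active = inhibition above the mean inhibition of all tested sample wells plus 3 SD, cut at about 10% in these data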;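 also: 0% = DMSO with luciferase and 100% = wells lacking luciferase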
# Target sequence (P08659 whole entry, looked up): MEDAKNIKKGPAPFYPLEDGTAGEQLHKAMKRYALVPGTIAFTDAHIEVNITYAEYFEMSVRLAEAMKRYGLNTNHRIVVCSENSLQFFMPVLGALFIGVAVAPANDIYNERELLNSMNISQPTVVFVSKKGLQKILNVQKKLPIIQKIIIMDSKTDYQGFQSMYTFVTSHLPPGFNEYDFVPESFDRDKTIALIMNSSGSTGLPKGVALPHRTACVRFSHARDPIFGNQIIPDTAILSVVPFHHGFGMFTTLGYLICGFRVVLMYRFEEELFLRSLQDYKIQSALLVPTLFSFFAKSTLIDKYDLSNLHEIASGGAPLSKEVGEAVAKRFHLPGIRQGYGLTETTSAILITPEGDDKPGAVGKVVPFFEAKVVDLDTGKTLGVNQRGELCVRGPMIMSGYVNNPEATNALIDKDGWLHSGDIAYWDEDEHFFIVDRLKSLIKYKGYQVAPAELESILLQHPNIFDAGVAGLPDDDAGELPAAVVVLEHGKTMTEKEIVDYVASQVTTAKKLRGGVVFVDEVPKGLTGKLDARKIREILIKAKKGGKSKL
# The depositor's hits bear a star; ? = inconclusive; · = no result shown. Sampled rows, rich in hits. Any-hit rate of the full collection: about 2.4%.
SMILES,STAT1 blocker,HSF1 inhib,STAT3 blocker,C8 TRAIL sens,HSP90 refold inh,PPC-1+TRAIL kill,HSP90 inh confirm,luciferase ctr
CCNS(=O)(=O)c1ccc2nc(NC(=O)c3cccnc3)sc2c1,-7.4,-38.2,6.6,7.7,28.8*,23.8,2.7,-2.0
CCn1c(SCC(=O)NC2CC2)nnc1-c1csc(C)c1,·,4.6,·,-17.8,0.3,·,·,·
Cc1ccc(-c2nc(-c3ccccn3)no2)cc1[N+](=O)[O-],·,18.4,·,52.0*,29.7*,33.7,57.8*,52.3*
COc1ccc(NC(=O)COC(=O)c2c(NC(C)=O)sc(C)c2C)cc1,·,·,·,7.1,·,·,·,·
CCOC(=O)CSc1ccc(-c2nc3cc(C)c(C)cc3[nH]2)cn1,-10.7,1.9,15.1,46.6,1.5,37.3,·,·
CN1CCN(c2ccc(NC(=O)c3ccc4ccccc4c3)cc2)CC1,·,?,·,45.0,24.9*,·,30.9*,28.5*
COc1ccc2[nH]c(C(=O)Nc3cccc(C)n3)cc2c1,·,24.7,·,54.8*,23.2*,42.6,29.8*,19.1*
Cc1nc(NC(=O)c2ccccc2)sc1-c1csc(N)n1,-28.9,14.3,29.6,5.6,61.0*,16.3,11.3,-23.9
C=CCn1c2ccccc2c(=O)c2cc(C#CC3(O)CCCCC3)ccc21,·,-43.6,·,80.9*,19.4*,·,27.0*,5.2
CNC(=S)N/N=C/c1ccc(-c2ccc(C(=O)O)cc2)o1,·,-10.8,·,-4.0,33.9*,5.2,36.8*,-2.3
Cc1ccccc1C(=O)N1CCC(C(=O)NC2CCCCCC2)CC1,·,3.2,·,16.8,19.8*,·,-2.4,-8.9
CC(=O)OC[C@@H]1CN(Cc2ccccc2)C[C@H](n2cnc3c(NC4CC4)ncnc32)O1,·,·,·,-20.6,·,·,·,·
Cc1ccc2c(c1)COc1c3ccc(C(=O)O)cc3nn1-2,·,-32.2,·,34.3,95.8*,·,94.4*,78.7*
COc1ccc(C(C)=O)cc1Cn1c(C)c(C(=O)NCc2ccc3c(c2)OCO3)sc1=O,·,·,·,-12.1,·,·,·,·
Cc1ccc(NC(=O)c2cc3ccccc3oc2=N)cc1,·,-21.1,·,49.1,54.7*,·,20.0*,30.7*
CN1/C(=C\C=C2/C(=O)Oc3ccccc3C2=O)C(C)(C)c2ccccc21,-18.6,5.5,5.3,·,-4.2,27.5,·,·
Cc1ccc(NC(=O)c2nnn(-c3ccc4c(c3)OCCO4)c2N)cc1,·,10.9,·,12.7,-5.6,·,·,·
CCn1nnc2cc(C(=O)NCCc3ccccc3F)ccc21,·,4.2,·,14.1,42.8*,·,59.2*,38.9*
Cc1cc(-c2nnc(CCC(=O)NCCc3ccccc3F)o2)no1,·,-2.4,·,-19.3,1.1,·,·,·
O=C(COc1ccc2c(c1)OCO2)Nc1nccs1,·,14.5,·,52.6*,37.1*,·,52.7*,36.4*
CCN1CCN(Cc2ccc(NC(=O)c3ccc(C)c(NC(=O)c4cccc(-c5cn[nH]c(=O)c5)c4)c3)cc2C(F)(F)F)CC1,·,-35.4,·,38.3,19.5*,·,18.7*,-7.9
CC1(C(=O)NS(=O)(=O)c2ccc(C#N)cc2)CCN1C(=O)c1cccc2ccccc12 (stereo not given),·,·,·,0.5,·,·,·,·
Cc1cc2nc(NC(=O)C3(C)CCN(C)C3)[nH]c2cc1C (stereo not given),·,·,·,-26.3,·,·,·,·
O=C(O)c1ccc(Nc2nc3c(s2)CCCC3)cc1,68.8*,·,80.1*,30.2,66.6*,15.5,91.3*,80.5*
CN(C)c1ccc(N=Nc2nc3ccccc3n2C)cc1,·,-83.1*,·,95.0*,21.5*,5.4,19.4*,92.9*
SMILES,STAT1 blocker,HSF1 inhib,STAT3 blocker,C8 TRAIL sens,HSP90 refold inh,PPC-1+TRAIL kill,HSP90 inh confirm,luciferase ctr
CC(C)N1CC(C(=O)Nc2ccc(S(=O)(=O)N3CCCCC3)cc2)CC1=O (stereo not given),·,-3.0,·,-0.5,26.4*,·,-5.3,-11.2
COC(=O)C1=C(C)N(CCCC(=O)O)C(=O)NC1c1ccc(Br)cc1 (stereo not given),·,-0.3,·,-1.5,2.7,·,·,·
O=C(Nc1ncc([N+](=O)[O-])s1)c1cccc([N+](=O)[O-])c1,·,9.2,·,46.0,16.4*,16.8,59.8*,34.4*
O=C(NCc1ccc(Cl)cc1)N1CCN(S(=O)(=O)c2ccccc2)CC1,·,1.9,·,0.9,38.0*,·,-1.4,-5.7
O=C(C=P(c1ccccc1)(c1ccccc1)c1ccccc1)c1ccccc1-c1ccccc1C(=O)C=P(c1ccccc1)(c1ccccc1)c1ccccc1,·,-3.4,·,49.4,·,·,·,·
Cc1ccc2nc(NC(=O)c3cccc(-c4cc5ccccc5oc4=O)c3)sc2c1,-9.6,-4.8,6.6,·,-4.0,-1.8,·,·
Cc1nc(NC(=O)c2ccccc2)sc1-c1csc(NCc2ccccc2)n1,-5.4,7.8,10.1,1.4,59.8*,7.2,23.6*,-13.6
COc1ccc(CCNC(=O)CSc2nc3c(sc(=S)n3-c3ccccc3)c(=O)[nH]2)cc1OC,·,·,·,0.8,·,·,·,·
CCN(CC(=O)Nc1ccccc1OC)C(=O)CN1C(=O)NC(C)(c2ccc3ccccc3c2)C1=O (stereo not given),·,·,·,-1.2,·,·,·,·
COc1ccccc1N1CCN(S(=O)(=O)CCNC(=O)CC2CCCC2)CC1,·,·,·,-2.7,·,·,·,·
C=C1C2(C(=O)NCc3ccco3)CCC(C2)C1(C)C (stereo not given),-4.6,1.6,-3.6,-1.4,19.5*,-3.9,-5.6,-8.8
COc1cc(C(=O)C(=O)N2CCC(Cc3ccccc3)CC2)cc2ccccc12,·,·,·,-3.2,·,·,·,·
O=C(C[C@H]1C(=O)N(Cc2ccccc2)C[C@@H]1Cc1ccccc1)Nc1ccc(Br)cc1,·,·,·,-2.8,·,·,·,·
Clc1ccc(/C=N/Nc2nnc(Cl)c3ccccc23)cc1,-20.0,85.0,-51.1,27.2,1.9,21.8,·,·
COc1cccc(C(=O)N2CCN(C(=O)c3cccc4ccccc34)CC2)c1OC,11.2,-10.6,9.1,-9.3,2.6,4.7,·,·
O=C(C1=C[C@H](c2csc3ccccc23)C[C@H](OCCCCO)O1)N1CCN(Cc2ccc3c(c2)OCO3)CC1,7.4,-2.4,·,-16.2,19.1*,-11.5,-6.3,-13.4
CCOC(=O)C1=CCN(S(=O)(=O)c2ccccc2F)C1c1ccc(Cl)cc1 (stereo not given),·,·,·,5.7,·,·,·,·
O=C(COC(=O)Cc1c(Cl)cccc1Cl)NCc1ccccc1,·,·,·,-1.3,·,·,·,·
CC(=O)/C=C(\C)Nc1ccccc1O,·,12.4,·,15.2,17.7*,11.2,25.9*,-8.3
